From PubChem BioAssay (NCATS)
Records with an inconclusive call do not appear. Where a call stands in place of a potency, no number is given. Activity calls are given as the source filed them. Unless noted, calls come from the whole dose curve.

Assays:
[1] = Inducers of the Endoplasmic Reticulum Stress Response (ERSR) in human glioma: Validation (AID 504836; active = well fitted curve in the direction sought with a large enough effect; an effect the other way counts as inactive or inconclusive)
Summary of the method: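 Stably transfected U87-MG glioma cells carrying a GRP78-based luciferase sensor; 16 h compound incubation. Luminescence end-point read 10 min after Bright-Glo addition at room temperature.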

[2] = qHTS profiling of the MIPE4 collection as inhibitors of Plasmodium falciparum (3D7) proliferation (AID 743344; call rule not given here); settings: P. falciparum 3D7 in erythrocytes, SYBR Green DNA fluorescence, 72 h; at 28.5 µM (top of the series) unless noted
Summary of the method: (§1)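 Erythrocytes infected with P. falciparum (0.3% parasitemia, 2.5% hematocrit) incubated with compounds 72 h at 37 C, 5% CO2. Lysis with saponin/Triton buffer containing SYBR Green I, overnight at room temperature in the dark; DNA fluorescence (485/535 nm) normalised to 0.29 uM artemisinin and DMSO.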

[3] = qHTS profiling of the MIPE4 collection as inhibitors of Plasmodium falciparum (DD2) proliferation (AID 743345; call rule not given here); settings: P. falciparum Dd2 in erythrocytes, SYBR Green DNA, 72 h; at 28.5 µM (top of the series) unless noted
Summary of the method: as §1

[4] = qHTS profiling of the MIPE4 collection as inhibitors of Plasmodium falciparum (HB3) proliferation (AID 743347; call rule not given here); settings: P. falciparum HB3 in erythrocytes, SYBR Green DNA, 72 h; at 28.5 µM (top of the series) unless noted
Summary of the method: as §1

[5] = qHTS for Inhibitors of the Functional Ribonucleoprotein Complex (vRNP) of Lassa (LASV) Arenavirus: LASV Primary Screen - GLuc reporter signal (AID 1347082; calls by dose curve; tested in HEK293 reporter line; note: nearly all actives have a fitted effect of over 60% in size; note: potency is the fitted concentration of half-maximal effect)
[6] = qHTS for Inhibitors of the Functional Ribonucleoprotein Complex (vRNP) of Lassa (LASV) Arenavirus: Viability assay - alamar blue signal for LASV Primary Screen (AID 1347083; calls by dose curve; tested in HEK293 reporter line; note: nearly all actives have a fitted effect of over 80% in size; note: potency is the fitted concentration of half-maximal effect)
[7] = molecular target: Nucleoprotein (Lymphocytic choriomeningitis virus (strain Armstrong)) (UniProt P09992); experiment: qHTS for Inhibitors of the Functional Ribonucleoprotein Complex (vRNP) of Lymphocytic Choriomeningitis Arenaviruses (LCMV): LCMV Primary Screen - GLuc reporter signal (AID 1347086); note: nearly all actives have a fitted effect of over 70% in size
Sequence of Nucleoprotein (Lymphocytic choriomeningitis virus (strain Armstrong)) (P09992 whole entry, looked up): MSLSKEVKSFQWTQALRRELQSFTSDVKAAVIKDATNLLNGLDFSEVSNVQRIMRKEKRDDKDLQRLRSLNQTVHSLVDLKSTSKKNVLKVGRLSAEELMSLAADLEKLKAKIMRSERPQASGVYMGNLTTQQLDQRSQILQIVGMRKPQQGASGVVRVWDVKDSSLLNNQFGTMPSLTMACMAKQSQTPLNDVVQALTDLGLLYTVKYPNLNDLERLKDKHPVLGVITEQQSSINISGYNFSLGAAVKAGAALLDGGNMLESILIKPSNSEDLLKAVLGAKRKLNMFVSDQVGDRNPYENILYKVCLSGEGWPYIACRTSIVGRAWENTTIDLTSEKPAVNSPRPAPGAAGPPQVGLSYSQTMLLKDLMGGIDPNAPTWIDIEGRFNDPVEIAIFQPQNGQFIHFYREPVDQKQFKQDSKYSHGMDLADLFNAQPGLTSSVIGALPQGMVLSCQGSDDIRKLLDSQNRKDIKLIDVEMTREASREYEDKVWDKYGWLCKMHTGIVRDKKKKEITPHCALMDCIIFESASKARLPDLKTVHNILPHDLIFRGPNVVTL

[8] = molecular target: Alpha-galactosidase (Coffea arabica) (UniProt Q42656); experiment: Counterscreen for Glucocerebrosidase Inhibitors: qHTS Assay for Coffee Bean alpha-Galactosidase at pH 4.5 (AID 957; active = well fitted curve in the direction sought with a large enough effect; an effect the other way counts as inactive or inconclusive)
Sequence of Alpha-galactosidase (Coffea arabica) (Q42656 whole entry, looked up): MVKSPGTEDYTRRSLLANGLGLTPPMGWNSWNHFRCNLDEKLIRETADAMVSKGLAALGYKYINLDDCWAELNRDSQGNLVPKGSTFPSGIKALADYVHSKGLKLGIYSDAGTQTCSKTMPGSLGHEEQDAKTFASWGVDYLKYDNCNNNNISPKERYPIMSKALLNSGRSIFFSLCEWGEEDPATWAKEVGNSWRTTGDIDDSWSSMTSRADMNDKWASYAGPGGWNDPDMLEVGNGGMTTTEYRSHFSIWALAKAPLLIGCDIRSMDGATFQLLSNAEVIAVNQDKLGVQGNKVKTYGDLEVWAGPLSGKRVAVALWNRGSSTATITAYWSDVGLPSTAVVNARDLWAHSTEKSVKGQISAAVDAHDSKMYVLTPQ
Summary of the method: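 Coffee bean enzyme (2 nM) with 80 uM 4-methylumbelliferyl alpha-D-galactopyranoside in 50 mM citric acid, 0.005% Tween-20, pH 4.5, 20 min at room temperature; compounds 0.7 nM–77 uM. Stopped at pH 10, fluorescence 365/440 nm; AC50 from Hill fits.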

[9] = molecular target: Alpha-galactosidase (Coffea arabica) (UniProt Q42656); experiment: Counterscreen for Glucocerebrosidase Inhibitors: qHTS Assay for Coffee Bean alpha-Galactosidase at pH 5.9 (AID 998; active = well fitted curve in the direction sought with a large enough effect; an effect the other way counts as inactive or inconclusive)
Summary of the method: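 Green coffee bean enzyme (2 nM) with 4-methylumbelliferyl alpha-D-galactopyranoside (80 uM) in 50 mM citric acid, 0.005% Tween-20, pH 5.9, 20 min at room temperature; compounds 0.7 nM–77 uM. Stopped at pH 10, fluorescence Ex365/Em440; Hill-fit AC50.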

[10] = Validation screen for inhibitors of Lassa infection (AID 463096)
[11] = Cytotoxicity counterscreen for inhibitors of SARS-CoV-2 cell entry (AID 1645845); note: nearly all actives have a fitted effect of over 50% in size
Summary of the method: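 HEK293-ACE2 cells (Expi293F stably expressing human ACE2) seeded overnight, then compound for 1 h plus 48 h at 37C. Viability as ATP content by luminescence; normalized to wells with cells and media-only wells.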

[12] = Primary qHTS to identify inhibitors of SARS-CoV-2 cell entry (AID 1645846); settings: activity change, negative = inhibition: at 57.1 µM (top of the series) unless noted; note: nearly all actives have a fitted effect of over 45% in size; note: potency is the fitted concentration of half-maximal effect
Summary of the method: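 Entry measured by luciferase signal 48 h after adding SARS-CoV-2-S pseudotyped MLV particles to HEK293-ACE2 cells preincubated 1 h with compounds. Normalisation: bald particles and spike particles.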

[13] = Confirmatory qHTS to identify inhibitors of SARS-CoV-2 cell entry (AID 1645844); note: potency is the fitted concentration of half-maximal effect; nearly all actives have a fitted effect of over 45% in size
Summary of the method: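 HEK293-ACE2 cells were pretreated 1 h with compound, then infected with MLV-based pseudoparticles bearing C-terminally truncated Wuhan-Hu-1 spike for 48 h at 37C; luciferase luminescence normalized to spike PP and bald PP wells.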

[14] = VSVG counterscreen qHTS to identify inhibitors of SARS-CoV-2 cell entry (AID 1645847); note: potency is the fitted concentration of half-maximal effect; nearly all actives have a fitted effect of over 65% in size
Summary of the method: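 Luminescence read after 48 h infection at 37 C with VSV-G-pseudotyped MLV particles, following 1 h compound exposure of Expi293F cells stably expressing human ACE2; scaled between bald particle and VSV-G particle wells.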

**Q.** What does the source list for `O=c1[nH]c(=O)n([C@H]2C[C@@H](O)[C@@H](CO)O2)cc1C=CBr`?
**A.** outcome [1]: inactive; parasite growth, % of DMSO control [2]: 139%; parasite growth remaining, % of DMSO control (lower = more inhibition) [3]: 118%; growth, % of control [4]: 652%; Potency [5]: inactive; Potency [6]: inactive; Potency [7]: inactive

**Q.** For `N=c1ccn2c(n1)O[C@H]1[C@H](O)[C@@H](CO)O[C@H]12`, which outcome [1] is on record?
**A.** inactive

**Q.** What about the Potency [5] of the same molecule?
**A.** inactive

**Q.** And the Potency [6]?
**A.** inactive

**Q.** What about the Potency [7] of the same molecule?
**A.** inactive

**Q.** With `C=CCn1c(=O)c2c(nc(-c3ccc(S(=O)(=O)O)cc3)n2C)n(C)c1=O` as the molecule, how does the outcome [8] read?
**A.** inactive

**Q.** And the outcome [9]?
**A.** inactive

**Q.** What about the Potency [10] of the same molecule?
**A.** inactive

**Q.** And the outcome [1]?
**A.** inactive

**Q.** What about the Potency [5] of the same molecule?
**A.** inactive

**Q.** And the Potency [6]?
**A.** inactive

**Q.** What about the Potency [7] of the same molecule?
**A.** inactive

**Q.** With `CNC(=O)c1c(F)cccc1Nc1nc(Nc2cc3c(cc2OC)CCN3C(=O)CN(C)C)nc2[nH]ccc12` as the molecule, how does the Potency [5] read?
**A.** inactive

**Q.** What about the Potency [6] of the same molecule?
**A.** inactive

**Q.** What about the Potency [11] of the same molecule?
**A.** inactive

**Q.** What about the Potency [12] of the same molecule?
**A.** 20 µM (active)

**Q.** With `Cc1ccc2nc(NCCN)c3ncc(C)n3c2c1` as the molecule, how does the Potency [5] read?
**A.** 17.2 µM (active)

**Q.** What about the Potency [6] of the same molecule?
**A.** 19.3 µM (active)

**Q.** What about the Potency [13] of the same molecule?
**A.** 19.2 µM (active)

**Q.** What about the Potency [14] of the same molecule?
**A.** 13.6 µM (active)

**Q.** What does the source list for `CCCn1c(=O)c2[nH]c(-c3cnn(Cc4cccc(C(F)(F)F)c4)c3)nc2n(CC)c1=O`?
**A.** Potency [5]: inactive; Potency [6]: inactive; Potency [11]: inactive; activity change, negative = inhibition [12]: -10.8%

**Q.** With `CC=C(C)C(=O)O[C@H]1C(C)=C[C@]23C(=O)[C@@H](C=C(CO)[C@@H](O)[C@]12O)[C@H]1[C@@H](C[C@H]3C)C1(C)C` as the molecule, how does the parasite growth remaining, % of DMSO control (lower = more inhibition) [3] read?
**A.** 78.2%

**Q.** And the Potency [5]?
**A.** inactive

**Q.** And the Potency [6]?
**A.** 4.32 µM (active)

**Q.** And the Potency [7]?
**A.** inactive
